# SARS PLpro yeast – blocks SARS-CoV papain-like protease in a yeast assay. S. cerevisiae expressing SARS-CoV PLpro, growth rescue. actives 0.19% (n = 330,000). Potency, µM (series often up to 32.9 µM), for inactives: at the highest dose activity, positive = growth rescue, actives largely listed as activators; calls by dose curve; further: potency means the concentration at half of the fitted maximal effect; 0% is about no effect; nearly all actives have a fitted effect of over 55% in size
# Shiga toxin inh – Shiga toxin inhibition. Vero cells, Shiga toxin protein synthesis inhibition reporter. inhibition, % at 38.7 µM. actives 9.2% (n = 290,000); in the data active means inhibition mostly above about 28%, no sharp cut-off; inactive means mostly below about 43%; further: 0% is about no effect
# AMA1 RON2 block – inhibitors of Plasmodium falciparum AMA1-RON2 interaction | actives 0.2% (n = 360,000) | Potency, µM (titrated, usually from 58.2 µM), for the others: at the highest dose activity change, negative = inhibition, actives largely listed as inhibitors | AID 720542 | AlphaScreen AMA1-biotinylated RON2 peptide binding;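 further: potency means the concentration at half of the fitted maximal effect; 0% = vehicle wells and -100% = peptide control; nearly all actives have a fitted effect of over 45% in size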
#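 AMA1 (3D7) with his tag at 25 nM final met compounds first, then biotinylated RON2 peptide at 25 nM; detection used donor plus acceptor beads, 10 µg/mL apiece, read by AlphaScreen after 30 min at room temperature.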
# AmpC inh no detg – blocks E. coli AmpC beta-lactamase in detergent-free assay | P00811 | AID 485341 | actives 0.52% (n = 330,000) | Potency, µM (titrated, usually from 57.1 µM), for the others: at the highest dose activity change, negative = inhibition, most hits filed as inhibitors | AmpC nitrocefin hydrolysis, absorbance 480 nm, 0.0001% Triton;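 further: potency means the concentration at half of the fitted maximal effect; plate controls were no compound for no effect and no enzyme for full effect; nearly all actives have a fitted effect of over 20% in size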
# Target sequence (P00811 whole entry, looked up): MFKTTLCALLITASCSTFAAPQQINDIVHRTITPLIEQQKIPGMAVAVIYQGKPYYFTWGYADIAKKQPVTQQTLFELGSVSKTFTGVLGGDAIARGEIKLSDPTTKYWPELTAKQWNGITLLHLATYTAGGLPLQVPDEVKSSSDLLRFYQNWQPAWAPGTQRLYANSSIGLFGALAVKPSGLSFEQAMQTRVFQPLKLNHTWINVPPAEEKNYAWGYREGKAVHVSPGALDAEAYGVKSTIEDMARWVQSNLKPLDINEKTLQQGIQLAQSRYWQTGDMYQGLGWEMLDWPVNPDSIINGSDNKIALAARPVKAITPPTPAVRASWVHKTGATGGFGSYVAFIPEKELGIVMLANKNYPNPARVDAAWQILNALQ
#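 AmpC (5.3 nM in the dispensed reagent) in 20 mM phosphate pH 7.0 with 0.01% (detergent screen) or 0.0001% Triton X-100 was preincubated with compounds for 15 min at room temperature. Nitrocefin was then added from an 800 uM solution, and hydrolysis was followed at 480 nm.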
# AmpC detergent – inhibitors of E. coli AmpC beta-lactamase with detergent; AID 485294; actives 0.041% (n = 370,000); P00811; AmpC hydrolysis of nitrocefin, absorbance 480 nm, 0.01% Triton; Potency, µM (titrated, usually from 114 µM), for inactives: at the highest dose activity change, negative = inhibition, most hits filed as inhibitors;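 further: potency means the concentration at half of the fitted maximal effect; 0% = no-compound wells and -100% = no-enzyme wells; nearly all actives have a fitted effect of over 25% in size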
#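 AmpC (5.3 nM in the dispensed reagent) in 20 mM phosphate pH 7.0 with 0.01% (detergent screen) or 0.0001% Triton X-100 was preincubated with compounds for 15 min at room temperature. Nitrocefin was then added from an 800 uM solution, and hydrolysis was followed at 480 nm.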
# CHX counter – counter-screen hit for Shiga toxin inhibitors, cycloheximide; cell reporter, cycloheximide protein synthesis inhibition counterscreen; max response, %; actives 12% (n = 300,000); in the data active means max response mostly above about 13%, no sharp cut-off; inactive means mostly below about 14%; further: read at 38.3 µM for the half of the compounds with a filed dose; 0% is about no effect
# * marks the source's active call; other numbers are inactive results; ? = inconclusive; / = not tested or not shown; [ ] = another dose, or the depositor's remark. This excerpt belongs to a sample that is enriched for hits. Unless noted, the call rests on the fitted dose curve; in most records, active means well fitted curve in the direction sought with a large enough effect; inconclusive means small, poorly fitted or top-dose-only effect, or another doubt; inactive means no such curve, though single readings can be large; an effect the other way counts as inactive or inconclusive.
SMILES,SARS PLpro yeast,Shiga toxin inh,AMA1 RON2 block,AmpC inh no detg,AmpC detergent,CHX counter
C1CCN=C(Nc2nc3c(s2)CCCC3)CC1,1.0%,120.3*,-1.4%,-23.0%,-11.9%,38.5*
CC(C)(C)N1C(=O)c2ccc(C(=O)NCc3ccco3)cc2C1=O,-1.0%,5.2,-10.4%,-21.7%,4.4%,16.2*
CCN(CC)c1ccc(NC(=O)c2cccc(OC)c2)c(C)c1,-1.4%,24.8,-15.6%,-42.7%,-4.7%,16.5*
S=C(NCCc1ccccn1)Nc1ccc(Cl)cc1,-1.1%,47.6*,39.5%,-17.3%,?,38.8*
O=C(Nc1cccc(F)c1)Nc1cnccn1,-6.5%,11.0,-12.8%,-6.8%,0.4%,7.9
Nc1c(C(=O)Nc2cccc(F)c2)sc2nc(-c3cccs3)ccc12,/,/,/,/,9.7%,/
Cc1ccc(C(=O)CSc2ncn[nH]2)cc1,-10.2%,52.5,-11.9%,-26.8%,?,19.5*
COc1cc(Cl)c(NS(=O)(=O)c2ccc3c(c2)CC(C)N3C(=O)C2CCC2)c(OC)c1 (centres undefined),/,/,/,/,20.0%,/
Cc1ccc(-c2csc3nc(C)n(N)c(=O)c23)o1,9.0%,47.4*,-7.6%,-7.2%,-8.4%,45.6*
COc1ccc(/C=C2\SC(=S)N(CCC(=O)Nc3ccc(C(=O)O)cc3)C2=O)cc1,1.0%,/,0.6%,-35.9%,?,-2.9
O=C(/C=C/c1cccc(F)c1)c1ccc(N2CCOCC2)cc1,-0.2%,99.3*,-8.2%,-6.8%,-1.6%,49.6*
O=C(Cc1ccccc1)NCCS(=O)c1ccc(Cl)cc1 (centres undefined),-0.5%,-23.1,10.4%,-17.7%,?,-5.2
COc1ccc(NC(=O)COc2ccc(N(C)S(=O)(=O)c3ccc(Cl)cc3)cc2)cc1,/,/,-1.6%,-24.0%,3.8%,/
O=C(Cc1ccccc1F)Nc1nc(-c2ccc(F)c(F)c2)cs1,-26.3%,61.6*,-0.4%,-49.0%,-8.7%,19.4*
COc1ccc(/C=C2/SC(=S)N(CCCC(=O)Nc3ccc(O)cc3)C2=O)cc1,-0.1%,94.5*,-16.5%,-36.4%,5.3%,51.5*
O=C(/C=C\Nc1ccccn1)c1ccccc1,-21.5%,54.9*,-0.8%,-4.9%,-14.2%,17.3
COc1ccc(CCN2C(=O)CC(NNC(=O)c3ccc(F)cc3)C2=O)cc1OC (centres undefined),8.2%,-6.3,26.5%,-26.0%,-7.3%,-4.2
COc1ccccc1C(=O)Nc1ccccc1C(=O)OCc1cc(=O)n2c(C)csc2n1,/,/,/,/,6.9%,/
COc1ccc(NC(=O)c2cc(-c3ccccc3Cl)on2)cc1,4.5%,129.9*,-1.2%,-25.4%,-10.6%,43.7*
COc1cc(-n2c(C)nc3cccnc32)c(Cl)cc1C(=O)O,1.6%,43.5,-5.3%,-4.4%,-4.5%,20.0*
CCOc1ccc(-c2noc(CSc3nnc(Cc4ccccc4)n3-c3ccc(F)cc3)n2)cc1,/,/,/,/,12.2%,/
CCc1ccc(CN2CCN(Cc3ccc(SC)cc3)CC2)cc1,-7.4%,-3.3,12.6µM*,32.5%,-12.5%,-7.9
CC1=CN2C(=N)/C(=C/c3ccco3)C(=O)N=C2S1,-22.6%,71.6*,13.7%,-20.5%,?,47.0*
COc1ccc2cc(C(=O)C3CCCN(C(=O)c4cnn(C(C)C)c4)C3)ccc2c1 (centres undefined),4.1%,-2.4,-1.0%,158.5%,-12.7%,11.1
O=C(COc1ccc(Br)cc1CNC1CCCC1)Nc1ccccc1,-0.3%,-14.1,-7.6%,-9.7%,2.9%,-0.8
SMILES,SARS PLpro yeast,Shiga toxin inh,AMA1 RON2 block,AmpC inh no detg,AmpC detergent,CHX counter
Cc1cc2ccccc2cc1CN1CCOCC1,1.9%,-4.5,-4.3%,-4.5%,?,2.2
CCN(Cc1ccccc1)C(=O)CSc1nc(C)cc(=O)[nH]1,-2.1%,-4.5,52.5%,-3.0%,-5.2%,5.5
O=C(Nc1ccccc1)Nc1ccc2ccccc2c1,-0.8%,81.0*,-4.1%,-24.9%,-0.4%,51.7*
CC(=O)c1cccc(NC(=O)NCc2cccs2)c1,-7.3%,10.5,19.3%,-1.5%,?,1.4
CS(=O)(=O)Nc1ccc(C(=O)Nc2ccc3c(c2)OCO3)cc1,-3.8%,52.6*,-19.8%,-10.1%,-2.1%,25.8*
Cc1cccc(OCC(=O)Nc2nnc(-c3ccco3)s2)c1,-6.0%,-10.6,-3.7%,-34.8%,?,-0.8
COCCN(Cc1cc2ccc(C)c(C)c2nc1Cl)C(=O)N1CCOCC1,-0.2%,-14.1,-7.9%,230.9%,-1.5%,3.1
COc1ccc(C(=O)Nc2ccccc2C(=O)Nc2cccc(C)n2)cc1,-2.5%,28.1*,0.0%,0.0%,?,9.8*
CC(=O)c1cccc(NC(=O)NC(C)C2CCCO2)c1 (centres undefined),2.5%,-4.8,0.8%,-4.7%,0.6%,2.7
O=C(Nc1ccccc1)c1ccc2c(c1)OCCO2,-13.5%,70.0*,0.0%,-28.5%,-11.3%,41.3*
Fc1ccc(CSc2nnc(-c3cnccn3)n2Cc2ccco2)cc1,-1.9%,24.2,-19.8%,2.2%,1.3%,2.3
COc1ccc(-c2noc(CCC(=O)Nc3cccc(C)c3)n2)cc1,1.2%,100.1*,4.9%,-32.1%,1.2%,27.1*
O=c1cc(-c2ccccc2)n(S(=O)(=O)c2ccccc2)o1,5.7%,-8.9,11.3%,-29.3%,-7.7%,16.5*
O=S(=O)(c1ccc(F)cc1F)N1CCN(CCO)CC1,/,/,23.3%,/,/,/
Clc1ccc(OCc2nnc(-c3ccccc3Br)o2)c(Cl)c1,10.9%,83.2*,10.4%,-25.2%,-6.8%,38.6*
Cn1c(-c2ccc3c(c2)OCO3)cnc1NCc1cccc(O)c1,-0.1%,43.8*,-8.8%,-30.8%,-0.3%,25.4*
C=CCCC(=O)N1CCCC(C(=O)c2cccc(OC)c2)C1 (centres undefined),20.2%,12.3,5.8%,-4.0%,-3.5%,21.4*
Cc1ccc(N2C(=O)c3ccccc3C2Nc2ccccc2)nc1 (centres undefined),-6.7%,30.1,-0.3%,-2.6%,?,9.8
O=C(O)c1cn(CCOc2ccccc2Cl)c2ccccc12,1.8%,50.2*,-7.4%,-26.1%,-3.6%,37.6*
NS(=O)(=O)c1ccc(NCc2c(F)cccc2Cl)cc1,2.2%,27.4,-2.1%,-15.9%,-14.0%,7.8

# Bioassay records from PubChem BioAssay.
